This is an account of results in PubChem BioAssay.

Values without a mark were called inactive. For some of these results: Results with a measured potency or affinity are listed apart. Active and inactive are the calls of the source. Unless noted, no rule for the calls is given here.

Test [1] in a line: antimalarial activity against Dd2 strain (AID 2302;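 active = growth inhibition above 50% at the single 2 µM test dose, taken to imply half-maximal potency below 2 µM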;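 also: 0% = DMSO untreated growth and 100% = chloroquine plus artemisinin killed control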). The conditions noted are these: P. falciparum Dd2 in RBCs, LDH growth readout, 72 h; at 2 µM; hits give high values.
Test [2] can be described thus: human hepatoma cell viability loss – ATP luminescence, cytotoxicity control for P. falciparum antimalarial project, primary screen (AID 2303;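 active = inhibition above 50%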;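 also: 0% = DMSO wells and 100% = digitonin-killed cells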). The conditions noted are these: HepG2 viability, 24-48 h, at 10 µM, hits give high values.
Test [3] concerns the target L-lactate dehydrogenase (Plasmodium falciparum (isolate CDC / Honduras)) (UniProt Q27743). The test is described as follows: PfLDH activity inhibition – cell lysate, 3D7 strain, counter-screen for P. falciparum growth inhibition project (AID 2304).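 Also: 0% = vehicle and 100% = reference inhibitor.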 The conditions noted are these: P. falciparum 3D7 crude extract, LDH APAD/NBT absorbance; at 2 µM; hits give high values.
The nature of test [4]: inhibition of 3D7 malaria parasite growth – strain 3D7 (AID 2306).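 Also: 0% = DMSO wells and 100% = chloroquine plus artemisinin control wells.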 The conditions noted are these: P. falciparum 3D7 erythrocytic growth, LDH absorbance, 72 h; at 2 µM; hits give high values.
Test [5] concerns the target Calcium-dependent protein kinase 1 (Plasmodium falciparum (isolate 3D7)) (UniProt P62344). The test is described as follows: PfCDPK1 kinase inhibitors, biochemical, TCAMS library (AID 1159585; cut-off not given, nearly all actives have IC50 up to about 0.98 µM;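 also: inhibitors leave more ATP so luminescence rises with inhibition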). To be noted: recombinant PfCDPK1, Kinase-Glo ATP depletion luminescence.
The target in test [6] is Plasmodium falciparum protein kinase 6 (PK6, PF3D7_1337100) (UniProt Q8IDW1). Description: PfPK6 kinase inhibitors, biochemical, TCAMS library (AID 1159586). The conditions noted are these: recombinant PfPK6, Kinase-Glo ATP depletion luminescence.
Plasmodium falciparum protein kinase 6 (PK6, PF3D7_1337100), sequence (Q8IDW1 1-305): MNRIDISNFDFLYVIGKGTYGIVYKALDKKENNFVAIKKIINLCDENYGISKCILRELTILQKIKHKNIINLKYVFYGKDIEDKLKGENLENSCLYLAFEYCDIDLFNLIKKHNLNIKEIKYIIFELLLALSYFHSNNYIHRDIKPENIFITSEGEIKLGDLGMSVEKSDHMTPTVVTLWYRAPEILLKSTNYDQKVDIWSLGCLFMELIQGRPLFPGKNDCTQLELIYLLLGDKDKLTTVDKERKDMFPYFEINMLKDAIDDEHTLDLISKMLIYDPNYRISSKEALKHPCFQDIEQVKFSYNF
Test [7] has as its target Protein kinase 7 (PK7), Plasmodium falciparum 3D7 (PF3D7_0213400) (UniProt Q7YTF7). Description: inhibition of Plasmodium PK7 catalytic activity – biochemical, TCAMS antimalarial set, Kinase-Glo luminescence (AID 1159587). The conditions noted are these: recombinant PfPK7, Kinase-Glo ATP depletion luminescence.
Test [8] has as its target Calcium-dependent protein kinase 4 (Plasmodium falciparum (isolate 3D7)) (UniProt Q8IBS5). The test is described as follows: PfCDPK4 kinase inhibitors, biochemical, TCAMS library (AID 1159588; cut-off not given, nearly all actives have IC50 up to about 0.91 µM). The conditions noted are these: recombinant PfCDPK4, Kinase-Glo ATP depletion luminescence.

Protein kinase 7 (PK7), Plasmodium falciparum 3D7 (PF3D7_0213400), sequence (Q7YTF7 1-343): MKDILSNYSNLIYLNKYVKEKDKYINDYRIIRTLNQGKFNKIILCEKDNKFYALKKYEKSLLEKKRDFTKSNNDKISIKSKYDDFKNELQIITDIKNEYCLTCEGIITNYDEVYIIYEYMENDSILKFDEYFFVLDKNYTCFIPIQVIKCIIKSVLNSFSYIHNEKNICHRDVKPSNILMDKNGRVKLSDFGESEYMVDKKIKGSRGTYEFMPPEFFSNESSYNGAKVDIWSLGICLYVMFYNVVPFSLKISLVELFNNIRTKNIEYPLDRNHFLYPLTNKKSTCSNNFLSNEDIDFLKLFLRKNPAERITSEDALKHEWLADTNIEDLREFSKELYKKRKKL
Calcium-dependent protein kinase 4 (Plasmodium falciparum (isolate 3D7)), sequence (Q8IBS5 whole entry, looked up): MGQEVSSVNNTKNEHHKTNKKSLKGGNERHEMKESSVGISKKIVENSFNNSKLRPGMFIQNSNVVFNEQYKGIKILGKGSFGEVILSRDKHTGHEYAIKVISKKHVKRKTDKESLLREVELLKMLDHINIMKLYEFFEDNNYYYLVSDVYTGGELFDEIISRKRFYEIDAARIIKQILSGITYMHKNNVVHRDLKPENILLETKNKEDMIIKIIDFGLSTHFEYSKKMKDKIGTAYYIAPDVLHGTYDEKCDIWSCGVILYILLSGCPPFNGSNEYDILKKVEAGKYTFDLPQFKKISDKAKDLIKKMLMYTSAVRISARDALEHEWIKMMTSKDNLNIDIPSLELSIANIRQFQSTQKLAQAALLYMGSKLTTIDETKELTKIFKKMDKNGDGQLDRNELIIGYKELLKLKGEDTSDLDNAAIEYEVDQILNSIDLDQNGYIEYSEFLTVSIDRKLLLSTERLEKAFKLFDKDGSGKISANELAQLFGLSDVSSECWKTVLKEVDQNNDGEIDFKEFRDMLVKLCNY
L-lactate dehydrogenase (Plasmodium falciparum (isolate CDC / Honduras)), sequence (Q27743 whole entry, looked up): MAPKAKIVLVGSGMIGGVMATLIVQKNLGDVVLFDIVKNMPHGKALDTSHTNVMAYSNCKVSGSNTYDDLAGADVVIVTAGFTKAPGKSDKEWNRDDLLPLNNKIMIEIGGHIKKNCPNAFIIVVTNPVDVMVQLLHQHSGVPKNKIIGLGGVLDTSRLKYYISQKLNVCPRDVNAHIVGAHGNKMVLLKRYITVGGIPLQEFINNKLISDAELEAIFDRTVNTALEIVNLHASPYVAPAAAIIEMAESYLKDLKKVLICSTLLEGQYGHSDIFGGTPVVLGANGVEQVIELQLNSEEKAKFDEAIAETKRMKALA
Calcium-dependent protein kinase 1 (Plasmodium falciparum (isolate 3D7)), sequence (P62344 whole entry, looked up): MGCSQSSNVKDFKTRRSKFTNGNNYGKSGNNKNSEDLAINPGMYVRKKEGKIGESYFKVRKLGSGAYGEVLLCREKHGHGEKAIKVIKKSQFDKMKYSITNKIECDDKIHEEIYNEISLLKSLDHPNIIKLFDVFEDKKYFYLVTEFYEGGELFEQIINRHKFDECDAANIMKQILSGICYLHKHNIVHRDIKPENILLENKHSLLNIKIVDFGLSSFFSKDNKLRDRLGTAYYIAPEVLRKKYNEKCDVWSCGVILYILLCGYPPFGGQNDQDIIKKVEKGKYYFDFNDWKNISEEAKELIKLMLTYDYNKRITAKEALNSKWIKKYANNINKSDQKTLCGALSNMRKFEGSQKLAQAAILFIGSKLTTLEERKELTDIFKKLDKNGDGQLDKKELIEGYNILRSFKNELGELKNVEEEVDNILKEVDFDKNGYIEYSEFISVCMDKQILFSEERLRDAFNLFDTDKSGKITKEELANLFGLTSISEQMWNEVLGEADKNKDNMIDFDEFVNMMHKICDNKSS

On to `Cc1ccccc1C1CCN(C2CCC(NC(=O)c3csc(-c4cccc(Cl)c4)n3)CC2)CC1` (stereo not given), for which the growth inhibition in test [1] is 42%; in test [4] it was 85% (active). Further, the inhibition was 33% in test [2] and 3% in test [3]. In addition, the result in test [5], in test [6], in test [7] and in test [8] was inactive.
On to `CC(NC(=O)c1ccc(O)c(-c2ccc(Cl)c(Cl)c2)c1)C(=O)NC1CCCCC1` (stereo not given), for which the growth inhibition in test [1] was 82% (active); in test [4], 96% (active). For the same molecule, the inhibition in test [2] is -5%; in test [3], -2%. Besides, the result in test [5], in test [6], in test [7] and in test [8] was inactive.
For `CCCCCCn1c(Sc2ccc(C#N)c([N+](=O)[O-])c2)nnc1-c1ccccc1`, the growth inhibition in test [1] was 41%; in test [4] it was 97% (active). In addition, the inhibition in test [2] was 23%; in test [3], -1%. Moreover, the result in test [5], in test [6], in test [7] and in test [8] was inactive.
In the case of `CCC(C)CN1C(=O)C(c2ccccc2)(c2ccccc2)N=C1N` (stereo not given), the growth inhibition in test [1] was 79% (active); in test [4] it was 98% (active). For the same molecule, the values for the inhibition in test [2] and in test [3] were 11% and 4%, respectively. Besides, the outcome in test [5], in test [6], in test [7] and in test [8] was inactive.
With `CN1CCC(NCc2ccc(-c3ccc(S(=O)(=O)NCc4ccccc4)c(F)c3)cc2)CC1`, the growth inhibition in test [1] was 89% (active); in test [4], 99% (active). For the same molecule, the inhibition in test [2] is 53% (active); in test [3] it was -3%. The result in test [5], in test [6], in test [7] and in test [8] was inactive.
Regarding `N=c1n(CCN2CCCCC2)c2ccccc2n1CC(O)c1cccc(Br)c1` (stereo not given), the growth inhibition in test [1] was 33%; in test [4], 86% (active). In addition, the inhibition is 25% in test [2] and -1% in test [3]. In addition, the outcome in test [5], in test [6], in test [7] and in test [8] was inactive.
`N#Cc1cccc(C(=O)N2CCOC(CCN3CCC(c4ccccc4)CC3)(c3ccc(Cl)c(Cl)c3)C2)c1` (stereo not given): the values for the growth inhibition in test [1] and in test [4] were 49% and 87% (active), respectively. Besides, the inhibition is 51% (active) in test [2] and 0% in test [3]. Besides, the result in test [5], in test [6], in test [7] and in test [8] was inactive.
On to `CCOc1ccc2ccccc2c1CNCCCCCCNCc1c(OCC)ccc2ccccc12`, for which the growth inhibition is 89% (active) in test [1] and 100% (active) in test [4]. Besides, the inhibition in test [2] was 100% (active); in test [3], -2%. Besides, the outcome in test [5], in test [6], in test [7] and in test [8] was inactive.
Consider `CN(C)Cc1ccc(-c2cc3c(Nc4ccc(OCc5cccc(F)c5)c(Cl)c4)ncnc3s2)[nH]1`, for which the results for the growth inhibition in test [1] and in test [4] were 84% (active) and 100% (active), respectively. Also, the inhibition in test [2] is 8%; in test [3], -1%. Further, the outcome in test [5], in test [6], in test [7] and in test [8] was inactive.
`CCNc1cc(C(=O)N[C@@H](Cc2ccccc2)[C@H](O)CNCc2cc(OC)cc(OC)c2)cc(N2CCCS2(=O)=O)c1`: the growth inhibition was 86% (active) in test [1] and 99% (active) in test [4]. In addition, the inhibition in test [2] is -4%; in test [3], -2%. The outcome in test [5], in test [6], in test [7] and in test [8] was inactive.
As to `COc1cc(NC(=O)/C=C/c2cc(F)cc(F)c2F)cc(OCCN2CCC3(CC2)OCCO3)c1`, the growth inhibition in test [1] is 26%; in test [4] it was 98% (active). Further, the inhibition is 17% in test [2] and -3% in test [3]. Besides, the result in test [5], in test [6], in test [7] and in test [8] was inactive.
For `CCn1ccc2c(N3CCCCS3(=O)=O)cc(C(=O)N[C@@H](Cc3ccccc3)[C@H](O)CNC(C)(C)CCCC(C)C)cc21`, the growth inhibition is 98% (active) in test [1] and 96% (active) in test [4]. Also, the inhibition is 23% in test [2] and -6% in test [3]. Moreover, the result in test [5], in test [6], in test [7] and in test [8] was inactive.
For `NC(N)=Nc1nc(-c2cccc(NC(=O)Cc3ccccc3)c2)cs1`, the results for the growth inhibition in test [1] and in test [4] were 9% and 99% (active), respectively. In addition, the inhibition is 1% in test [2] and -8% in test [3]. For the same molecule, the outcome in test [5], in test [6], in test [7] and in test [8] was inactive.
Turning to `COc1ccc2ncc(Cl)c([C@H](O)CN3CCC(NCc4cc5c(cn4)OCCO5)CC3)c2c1`, the growth inhibition in test [1] and in test [4] was 100% (active) throughout. The figures for the inhibition in test [2] and in test [3] were 10% and 1%, respectively. Moreover, the outcome in test [5], in test [6], in test [7] and in test [8] was inactive.
For `CC(C)C(=O)ONC1=NC(C)(C)N(OCCCOc2cc(Cl)c(Cl)cc2Cl)C(NOC(=O)C(C)C)=N1`, the growth inhibition is 93% (active) in test [1] and 92% (active) in test [4]. Moreover, the inhibition in test [2] was 64% (active); in test [3] it was -9%. The result in test [5], in test [6], in test [7] and in test [8] was inactive.
`Cn1c(Nc2nnc(C3CC3)s2)nc2cc(Nc3ccnc(Nc4cccc(CS(C)(=O)=O)c4)n3)ccc21`: the growth inhibition was 83% (active) in test [1] and 97% (active) in test [4]. Further, the results for the inhibition in test [2] and in test [3] were -6% and -1%, respectively. Further, the result in test [5], in test [6], in test [7] and in test [8] was inactive.
Turning to `CN1CCCC(CN2CCN(Cc3ccc(-c4cccc(-c5nc6ccccc6[nH]5)c4)cc3)CC2)C1` (stereo not given), the growth inhibition in test [1] is 100% (active); in test [4], 101% (active). Moreover, the inhibition in test [2] is 57% (active); in test [3], -3%. In addition, the result in test [5], in test [6], in test [7] and in test [8] was inactive.
On to `CC(=O)Nc1ccc(S(=O)(=O)NC2=NC(C)(C)N(OCc3ccc(Cl)c(Cl)c3)C(N)=N2)cc1`, for which the growth inhibition is 98% (active) in test [1] and 93% (active) in test [4]. Moreover, the inhibition in test [2] was 44%; in test [3] it was 2%. The outcome in test [5], in test [6], in test [7] and in test [8] was inactive.
In the case of `CCC(CC)n1cc2c(ccc3nc(N)nc(N)c32)n1`, the growth inhibition in test [1] was -2%; in test [4], 91% (active). The inhibition in test [2] was 61% (active); in test [3], 4%. Moreover, the result in test [5], in test [6], in test [7] and in test [8] was inactive.
For `O=C(O[C@H]1CN[C@H](C#Cc2cc3ncnc(Nc4ccc5c(ccn5S(=O)(=O)c5cccs5)c4)c3s2)C1)N1CCOCC1`, the growth inhibition is 48% in test [1] and 85% (active) in test [4]. Moreover, the inhibition in test [2] is -4%; in test [3], -1%. Moreover, the result in test [5], in test [6], in test [7] and in test [8] was inactive.
